Screening data deposited in PubChem BioAssay by several laboratories.
A selection: hits, their analogues and other compounds. The true share with any hit is near 7%.
ADAM17 inh – ADAM17 inhibition, QFRET primary screen | recombinant ADAM17, EDANS/DABCYL FRET peptide cleavage | P78536 | inhibition, % at 6.95 µM | 370,000 tested, 0.83% active;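 active means inhibition above the mean of compounds lying between control limits plus 3 SD, set per campaign, cut at about 8.5% in these data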;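 further: 0% = DMSO-only wells as the low control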
GRIN3A LBD mod – modulators (binders) of human NR3A ligand-binding domain. NR3A LBD differential scanning fluorimetry, Tm shift; 0% = protein alone, 100% = glycine-bound protein. Tm shift relative to glycine control, % at 25 µM. 340,000 tested, 2.5% active;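 active means melting temperature shift of at least 10% of the positive control shift, at one fixed dose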
AHR act – activates the human aryl hydrocarbon receptor; P35869; AHR-responsive luciferase reporter cells, luminescence; activation, % at 5 µM; 320,000 tested, 2.5% active; AID 2796; in the data active means activation above about 47%;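 further: 0% = vehicle wells and 100% = reference agonist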
proKLK7 act – proKLK7 (human) activation, primary screen | P49862 | purified proKLK7, EDANS-DABCYL substrate fluorescence; 100% is mature enzyme control, 0% vehicle | activation, % at 7 µM | 370,000 tested, 0.9% active | AID 652039;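 active means activation above the mean of all tested compounds plus 3 SD, computed per campaign excluding outliers beyond control limits, cut at about 13% in these data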
ADAM10 inh – inhibitors of human ADAM10; AID 720582; 370,000 tested, 0.62% active; O14672; recombinant ADAM10, EDANS/DABCYL FRET peptide cleavage, 3 h; inhibition, % at 7 µM;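 active means inhibition above a per-campaign cutoff equal to the mean of compounds falling between control-based bounds plus 3 SD, cut at about 20% in these data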;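 further: 0% = DMSO wells while the 100% control is not disclosed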
rCAG binder – r(CAG) repeat RNA binding; TO-PRO-1 dye displacement fluorescence; inhibition, % at 3 µM; 370,000 tested, 1.3% active; AID 651821;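 active means inhibition above the plate cutoff, the mean of all test compounds on that plate plus 3 SD, cut at about 35% in these data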;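 further: 0% = DMSO alone and 100% = 100 µM mitoxantrone as full dye displacement; higher means more dye released from RNA so lower well fluorescence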
The depositor's hits bear a star.

What do the screens show for `COC(=O)c1ccccc1NC(=O)c1sc(N)nc1C`?
ADAM17 inh: -0.3; GRIN3A LBD mod: 0.5; AHR act: 1.8; proKLK7 act: -0.3; ADAM10 inh: 4.7; rCAG binder: -0.7

Results for CN1/C(=C\C=Nc2ccc3ccccc3c2)C(C)(C)c2ccccc21 ?
AHR act: 55.4*

How did CCCCc1cc(=O)oc2cc(C)cc(OCC(=O)NCc3ccncc3)c12 do in these assays?
ADAM17 inh: -107.9; GRIN3A LBD mod: -2.6; AHR act: 56.0*; proKLK7 act: 5.0; ADAM10 inh: -331.0; rCAG binder: -5.4

Results for Cn1c(CNC(=O)CCNC(=O)c2cccc(Cl)c2)cc(=O)n(C)c1=O ?
ADAM17 inh: -5.4; GRIN3A LBD mod: 12.5*; AHR act: 0.9; proKLK7 act: -0.3; ADAM10 inh: -3.7; rCAG binder: -2.0

Results for O=S(=O)(NCC(c1cccs1)N1CCc2ccccc2C1)c1ccccc1 (stereo not drawn) ?
ADAM17 inh: 5.6; GRIN3A LBD mod: 14.1*; AHR act: 0.0; proKLK7 act: -0.7; ADAM10 inh: 2.9; rCAG binder: -1.6

How did C=CCN(CC#CC1=CCCCC1)Cc1ccccc1 do in these assays?
ADAM17 inh: -0.6; proKLK7 act: 0.4; ADAM10 inh: -0.8; rCAG binder: -1.1

Results for N#Cc1ccc(C(=O)Oc2coc(CSc3ncccn3)cc2=O)cc1 ?
ADAM17 inh: -0.2; ADAM10 inh: -4.1

How did Cc1ccc(C(=O)CC(=O)c2ccccc2)cc1 do in these assays?
ADAM17 inh: -0.4; GRIN3A LBD mod: 34.1*; AHR act: 0.5; proKLK7 act: -0.1; ADAM10 inh: 1.0; rCAG binder: 5.3

What do the screens show for `Cc1ccc(NC(=O)Cn2nnc(C(=O)Nc3ccc(F)c(Cl)c3)c2N)cc1`?
ADAM17 inh: 0.0; GRIN3A LBD mod: 31.8*; AHR act: 6.5; proKLK7 act: 0.0; ADAM10 inh: 3.8; rCAG binder: 5.5

What do the screens show for `O=S1(=O)c2ccc(N3CCN(Cc4ccccc4F)CC3)cc2Oc2ccccc2CN1Cc1cn(Cc2cccc(C(F)(F)F)c2)nn1`?
ADAM17 inh: 1.1; proKLK7 act: -0.5; ADAM10 inh: 1.9; rCAG binder: 12.4

How did CSc1nc2nc3c(cn2n1)C(=O)CC(c1ccccc1)C3 (stereo not drawn) do in these assays?
ADAM17 inh: -2.1; GRIN3A LBD mod: -0.1; AHR act: 0.7; proKLK7 act: 0.6; ADAM10 inh: -4.5; rCAG binder: 0.0

What do the screens show for `NC(=S)n1[nH]c(-c2ccc([N+](=O)[O-])cc2)c(N=Nc2ccc(Cl)cc2)c1=O`?
GRIN3A LBD mod: 27.8*

Results for COC(=O)[C@]12C[C@H](CC(=O)NCc3ccccc3)C(=O)N(Cc3ccccc3)C1=C[C@H](C1CCCC1)O[C@@H]2C ?
ADAM17 inh: 0.5; proKLK7 act: 0.5; ADAM10 inh: 6.2; rCAG binder: 3.0

What do the screens show for `COc1cccc(CNc2ccc(S(N)(=O)=O)cc2)c1OCc1ccccc1F`?
ADAM17 inh: 1.7; GRIN3A LBD mod: 2.3; AHR act: 48.3*; proKLK7 act: -0.6; ADAM10 inh: 4.8; rCAG binder: 3.7

Results for CCOC(=O)c1cnc2c(C)cc(C)cc2c1NCCCN1CCOCC1 ?
ADAM17 inh: -7.3; GRIN3A LBD mod: 0.1; proKLK7 act: -0.2; ADAM10 inh: -22.2; rCAG binder: -11.4

How did O=C(CCc1ccccc1)N[C@H]1[C@@H](OC(=O)c2cccnc2)CCC[C@@]12C(=O)N(Cc1ccccc1)c1ccccc12 do in these assays?
ADAM17 inh: -0.3; proKLK7 act: 0.7; ADAM10 inh: 4.2; rCAG binder: 10.1

What do the screens show for `COC(=O)c1cnn2c(C(F)(F)F)cc(-c3ccc(F)cc3)nc12`?
ADAM17 inh: -7.5; GRIN3A LBD mod: -0.4; AHR act: 0.0; proKLK7 act: 1.6; ADAM10 inh: -41.0; rCAG binder: -4.5

Results for Cc1cc(C)cc(NC(=O)CCc2nc3sc4c(c3c(=O)[nH]2)CCCC4)c1 ?
ADAM17 inh: -5.2; GRIN3A LBD mod: 1.8; AHR act: 58.6*; proKLK7 act: -1.2; ADAM10 inh: -12.6; rCAG binder: 10.6

What do the screens show for `Cc1cccc(-c2nc(NCCCN3CCOCC3)c3ccccc3n2)c1`?
ADAM17 inh: -4.9; GRIN3A LBD mod: 0.5; AHR act: 51.8*; proKLK7 act: 0.1; ADAM10 inh: -7.2; rCAG binder: 4.8

What do the screens show for `CN(C)[C@H]1CCN(c2ccc3c(c2)OCCCN(C2CC2)S3(=O)=O)C1`?
ADAM17 inh: -4.4; proKLK7 act: 0.1; ADAM10 inh: -9.0; rCAG binder: 2.8

How did CC(C)C(=O)Nc1ccc(NC(=O)c2ccc(COc3ccccc3)cc2)cc1 do in these assays?
ADAM17 inh: -2.6; GRIN3A LBD mod: 16.3*; AHR act: 1.2; proKLK7 act: -0.5; ADAM10 inh: -5.4; rCAG binder: -2.0

How did CSc1ncccc1C(=O)Nc1ncc(C)s1 do in these assays?
ADAM17 inh: -2.1; GRIN3A LBD mod: -0.4; AHR act: 43.2; proKLK7 act: -1.1; ADAM10 inh: 3.7; rCAG binder: -0.3

What do the screens show for `O=Cc1cn(-c2ccccc2)nc1-c1ccncc1`?
ADAM17 inh: -5.7; GRIN3A LBD mod: -1.1; AHR act: 60.4*; proKLK7 act: 0.4; ADAM10 inh: 0.8; rCAG binder: 0.4

Results for Cc1ccccc1C(=O)N[C@H](C(=O)N1CCC[C@H]1C(=O)NC1CCCC1)C1CCCCC1 ?
ADAM17 inh: -2.3; proKLK7 act: 0.8; ADAM10 inh: -0.3; rCAG binder: -0.9

Results for Oc1c(Cl)cc(Cl)cc1CNc1nc2ccccc2[nH]1 ?
ADAM17 inh: 4.2; GRIN3A LBD mod: 10.3*; AHR act: 3.5; proKLK7 act: 0.2; ADAM10 inh: 9.1; rCAG binder: 9.1

What do the screens show for `CC(C)(C)c1nnc(NC(=O)COc2ccc3c(c2)OCO3)s1`?
ADAM17 inh: -0.6; GRIN3A LBD mod: -7.7; AHR act: 60.2*; proKLK7 act: 0.0; ADAM10 inh: -4.9; rCAG binder: -1.6

How did Cn1cnnc1SCC(=O)c1c[nH]c2ccccc12 do in these assays?
ADAM17 inh: -2.4; GRIN3A LBD mod: 0.0; AHR act: 66.8*; proKLK7 act: 0.6; ADAM10 inh: -6.8; rCAG binder: 0.1

Results for COc1ccc(OC)cc1 ?
ADAM17 inh: 3.3; GRIN3A LBD mod: -3.2; AHR act: 1.0; proKLK7 act: 0.1; ADAM10 inh: -5.7; rCAG binder: -1.5
